Results as given in the supplement of paper PMC11383364.
± gives the standard deviation of the averaged measurements.

Each molecule was assayed on SUM149 (assay: percent difference in area under dose-response curve of relative cell number, RPMI vs HPLM; higher = drug relatively more effective in HPLM than RPMI (negative = less effective in HPLM)). Conditions: treatment time: 72 h; dose range: 10-point, 1 nM to 20 µM; media compared: RPMI vs HPLM.

Structure (SMILES)	percent difference in area under dose-response curve
COc1ccc(-c2ccc3c(N4CCOCC4)nc(N4C[C@@H](C)O[C@@H](C)C4)nc3n2)cc1CO	-2.21%
CCC(C)n1ncn(-c2ccc(N3CCN(c4ccc(OCC5COC(Cn6cncn6)(c6ccc(Cl)cc6Cl)O5)cc4)CC3)cc2)c1=O (centres undefined) [Itraconazole]	-12%
O=c1[nH]c(=O)n(C2CCCO2)cc1F (centres undefined) [Ftorafur]	-2.37%
Cc1ccc(F)c(NC(=O)Nc2ccc(-c3cccc4[nH]nc(N)c34)cc2)c1 [Linifanib]	0.938%
Cc1ccc(NC(=O)c2cccc(C(C)(C)C#N)c2)cc1Nc1ccc2ncn(C)c(=O)c2c1	-22.2%
CC(C)(C)c1cc(NC(=O)Nc2ccc(-c3cn4c(n3)sc3cc(OCCN5CCOCC5)ccc34)cc2)no1 [Quizartinib]	-0.334%
Cc1cc(Nc2nc(N[C@@H](C)c3ncc(F)cn3)ncc2Cl)[nH]n1	-7.89%
CCc1c2c(nc3ccc(OC(=O)N4CCC(N5CCCCC5)CC4)cc13)-c1cc3c(c(=O)n1C2)COC(=O)[C@]3(O)CC [Irinotecan_HCl_Trihydrate]	-10.1%
COc1cc2c(cc1O)CC[C@@H]1[C@@H]2CC[C@]2(C)[C@@H](O)CC[C@@H]12 [2_Methoxyestradiol]	6.52%
CS(=O)(=O)N1CCc2c(-c3cnc(N)nc3)nc(N3CCOCC3)nc21	-3.59%
COC1=CC(c2cc3ccccc3[nH]2)=N/C1=C\c1[nH]c(C)cc1C [Obatoclax_mesylate]	-8.47%
COc1cccc2c(NCc3ccccc3)nc(-n3c(N)nc4ccccc43)nc12	-7.47%
CNC(=O)c1cc(Oc2ccc(NC(=O)Nc3cc(C(C)(C)C)nn3-c3ccc4ncccc4c3)c(F)c2)ccn1	-8.43%
COc1cccc2c1C(=O)c1c(O)c3c(c(O)c1C2=O)C[C@@](O)(C(=O)CO)C[C@@H]3O[C@H]1C[C@H](N)[C@H](O)[C@H](C)O1 [Doxorubicin]	-24.4%
O=C(c1cc(Cc2n[nH]c(=O)c3ccccc23)ccc1F)N1CCN(C(=O)C2CC2)CC1 [Olaparib]	-24.4 ± 6.6%
COc1ncc(-c2ccc3nccc(-c4ccnnc4)c3c2)cc1NS(=O)(=O)c1ccc(F)cc1F	-12.4%
CC(C)(C)c1cc(C(=O)C(C#N)=NNc2cccc(Cl)c2)no1	-6.64%

Structure (SMILES)	percent difference in area under dose-response curve
C[C@@H](Oc1cc(-c2cnn(C3CCNCC3)c2)cnc1N)c1c(Cl)ccc(F)c1Cl [Crizotinib]	-5.74%
COc1cc2/c(=N/c3ccc(Br)cc3F)nc[nH]c2cc1OCC1CCN(C)CC1 [Vandetanib]	-3.62%
O=C(Nc1ccccc1-c1cn2c(CN3CCNCC3)csc2n1)c1cnc2ccccc2n1	-8.03%
Cc1ccc(C)c(Oc2ccncc2C(=O)N2CCN(C3CC3)c3ccccc32)c1	-4.99%
C#Cc1cccc(Nc2ncnc3cc(OCCOC)c(OCCOC)cc23)c1 [Erlotinib_HCl]	-0.149%
c1ccc(Cn2c(-c3ccc(OC[C@H](C4CCNCC4)n4c(-c5ccccc5)nc5ccccc54)cc3)nc3ccccc32)cc1 [Deltarasin]	-7.63%
N#CC[C@H](C1CCCC1)n1cc(-c2ncnc3[nH]ccc23)cn1 [SRuxolitinib]	-0.914%
COc1cccc2c1C(=O)c1c(O)c3c(c(O)c1C2=O)C[C@@](O)(C(=O)CO)C[C@@H]3O[C@H]1C[C@H](N)[C@@H](O)[C@H](C)O1 [Epirubicin_HCl]	-23.5%
Cc1nc(Nc2ncc(C(=O)Nc3c(C)cccc3Cl)s2)cc(N2CCN(CCO)CC2)n1 [Dasatinib]	41.7%
C=CC(=O)Nc1cc(Nc2nccc(-c3cn(C)c4ccccc34)n2)c(OC)cc1N(C)CCN(C)C	1.9%
CC(C)n1nc(-c2ccc3oc(N)nc3c2)c2c(N)ncnc21	0.531%
Cc1nc2c(-c3cnc(N)nc3)nc(N3CCOCC3)nc2n1C(C)C	-7.54%
O=c1cnn([C@@H]2O[C@H](CO)[C@@H](O)[C@H]2O)c(=O)[nH]1 [6_Azauridine]	15.1%
Nc1nc(Nc2ccc(S(N)(=O)=O)cc2)nn1C(=O)c1c(F)cccc1F	-1.01%
COc1cc(OC2CCN(C)CC2)ccc1Nc1ncc2c(n1)n(C1CCCC1)c(=O)n2C	-4.5%
O=C(c1ccc(OCCN2CCCCC2)cc1)c1c(-c2ccc(O)cc2)sc2cc(O)ccc12 [Evista]	2.48%
CCc1c2c(nc3ccc(OC(=O)N4CCC(N5CCCCC5)CC4)cc13)-c1cc3c(c(=O)n1C2)COC(=O)[C@]3(O)CC [Irinotecan]	-12.2%
